Assay results as given in PubChem BioAssay.
Some of the results follow. Active and inactive are the calls of the source.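 The calls were made as follows, unless noted: active = mean inhibition above about 50% in the one-dose retest (limit read from the data); inactive = the rest.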

Legend:
[1] = target: Sentrin-specific protease 8 (Homo sapiens) (UniProt Q96LD8); assay: SENP8 protease inhibitors, retest, confirmation, biochemical, luminescence, single concentration (AID 488912;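 active = mean inhibition across replicates above about 50%, limit read from the data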); conditions: Recombinant SENP8, Z-RLRGG-aminoluciferin luminescence, 60 min; at 12.5 µM; active compounds read high
[2] = target: Sentrin-specific protease 6 (Homo sapiens) (UniProt Q9GZR1); assay: SENP6 protease inhibitors, confirmation, biochemical, luminescence, single concentration (AID 488915); conditions: recombinant SENP6, Z-RLRGG-aminoluciferin luminescence; at 12.5 µM; active compounds read high
[3] = target: Sentrin-specific protease 7 (Homo sapiens) (UniProt Q9BQF6); assay: SENP7 protease inhibitors, retest, confirmation, biochemical, luminescence, single concentration (AID 488917); conditions: recombinant SENP7, Z-RLRGG-aminoluciferin luminescence, 40 min; at 12.5 µM; active compounds read high
Caspase-3 (Homo sapiens) = Caspase-3 (Homo sapiens) (UniProt P42574); assay: caspase-3 protease inhibitors, confirmation, selectivity assay for SENP inhibitor project, biochemical, single concentration (AID 488918;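 active = mean inhibition above about 50%, limit read from the data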;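 also: plate controls were enzyme with DMSO for no effect and wells without caspase-3 for full effect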); conditions: purified caspase-3, Z-DEVD-aminoluciferin luminescence, 60 min; at 12.5 µM; active compounds read high
[4] = luciferase luminescence interference by compounds, confirmation, artefact control for SENP inhibitor project, biochemical, single concentration, SENP8 reaction pre-completed (AID 488919;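 active = mean inhibition above about 50% when retested at one dose, limit read from the data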;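 also: plate controls were DMSO wells with completed reaction for no effect and substrate without enzyme for full effect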); conditions: Pre-incubated SENP8/Z-RLRGG-aminoluciferin, at 12.5 µM, active compounds read high
[5] = Apaf-1 inhibitors, single-dose retest, confirmation, biochemical, fluorescence, DEVD-Rh110, 20 µM (AID 504614;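 active = mean inhibition of at least 40% at 20 µM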;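 also: plate controls were DMSO wells for no effect and DEVD-CHO caspase inhibitor control wells for full effect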); conditions: reconstituted apoptosome, caspase-3 DEVD-Rh110 fluorescence; at 20 µM; active compounds read high
[6] = Rh110 fluorescence interference by putative Apaf-1 inhibitors, confirmation, artefact control for Apaf-1 inhibitor project, biochemical, 20 µM (AID 504615;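 active = signal rise of 40% or more at 20 µM, treated as a fluorescence artifact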); conditions: quenched caspase reaction, at 20 µM, active compounds read high

Chain of Caspase-3 (Homo sapiens) (P42574 28-227 limits assumed): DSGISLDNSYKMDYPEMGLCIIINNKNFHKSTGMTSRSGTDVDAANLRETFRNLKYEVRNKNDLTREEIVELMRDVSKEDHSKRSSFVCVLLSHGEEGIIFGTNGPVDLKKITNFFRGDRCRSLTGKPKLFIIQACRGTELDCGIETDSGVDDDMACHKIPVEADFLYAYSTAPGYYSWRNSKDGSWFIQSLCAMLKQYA
Chain of Sentrin-specific protease 6 (Homo sapiens) (Q9GZR1 628-1112 limits assumed): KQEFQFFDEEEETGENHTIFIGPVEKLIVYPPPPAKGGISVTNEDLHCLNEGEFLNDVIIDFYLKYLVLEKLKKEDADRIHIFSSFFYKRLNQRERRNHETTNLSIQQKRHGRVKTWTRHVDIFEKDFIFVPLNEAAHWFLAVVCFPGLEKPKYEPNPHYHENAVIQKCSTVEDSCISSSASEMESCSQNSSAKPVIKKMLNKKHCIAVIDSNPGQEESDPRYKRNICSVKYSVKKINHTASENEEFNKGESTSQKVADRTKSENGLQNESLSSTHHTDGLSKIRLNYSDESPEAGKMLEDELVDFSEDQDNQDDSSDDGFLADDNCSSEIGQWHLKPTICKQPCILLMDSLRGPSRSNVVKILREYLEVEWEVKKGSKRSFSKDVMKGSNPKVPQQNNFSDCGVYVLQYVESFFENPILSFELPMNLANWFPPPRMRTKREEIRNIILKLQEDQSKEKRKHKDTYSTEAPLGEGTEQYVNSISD
Chain of Sentrin-specific protease 8 (Homo sapiens) (Q96LD8 whole entry, looked up): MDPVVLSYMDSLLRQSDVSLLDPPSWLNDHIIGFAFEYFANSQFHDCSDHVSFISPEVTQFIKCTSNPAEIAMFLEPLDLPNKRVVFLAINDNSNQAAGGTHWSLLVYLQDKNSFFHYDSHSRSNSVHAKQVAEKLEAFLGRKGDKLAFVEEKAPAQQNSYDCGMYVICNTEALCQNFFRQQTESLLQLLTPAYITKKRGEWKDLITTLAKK
Chain of Sentrin-specific protease 7 (Homo sapiens) (Q9BQF6 706-1050 limits assumed): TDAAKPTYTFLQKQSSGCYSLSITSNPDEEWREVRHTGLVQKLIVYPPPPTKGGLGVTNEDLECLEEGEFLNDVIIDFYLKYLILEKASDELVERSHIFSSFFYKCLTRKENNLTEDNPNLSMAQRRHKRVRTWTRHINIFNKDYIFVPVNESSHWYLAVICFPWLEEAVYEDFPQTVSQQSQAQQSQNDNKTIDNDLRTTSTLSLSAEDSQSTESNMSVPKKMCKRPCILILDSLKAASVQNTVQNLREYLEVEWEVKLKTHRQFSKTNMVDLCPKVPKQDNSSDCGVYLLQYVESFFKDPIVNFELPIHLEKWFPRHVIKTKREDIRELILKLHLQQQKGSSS

COc1cccc(C(=O)Nc2nc3ccc(S(C)(=O)=O)cc3s2)c1
active: inhibition [2] 86.4% | inhibition [3] 98.9% | inhibition (Caspase-3 (Homo sapiens)) 89.2% | inhibition [4] 73.5%
inactive: inhibition [1] 4.4%

Cc1ccccc1C(=O)Nc1ccc(N2CCCCCC2)cc1
active: inhibition [1] 73.8% | inhibition [2] 72.6% | inhibition [3] 91.7% | inhibition (Caspase-3 (Homo sapiens)) 67.2% | inhibition [4] 51.9%

COc1ccc(/C=C2/SC(=O)N(CCCCCC(=O)Nc3ccccc3C(=O)O)C2=S)cc1
inactive: inhibition [1] -4.2% | inhibition [2] 0.2% | inhibition [3] 2.7% | inhibition (Caspase-3 (Homo sapiens)) -3.8% | inhibition [4] 8.6%

O=C(Nc1ccccc1)c1ccc(NC(=O)c2cccs2)cc1
inactive: inhibition [1] -8.2% | inhibition [2] -4.8% | inhibition [3] 0.7% | inhibition (Caspase-3 (Homo sapiens)) 38.2% | inhibition [4] -1.7%

O=C(Nc1ccccc1F)c1ccc2c(c1)OCO2
active: inhibition [1] 72% | inhibition [2] 66.7% | inhibition [3] 90.9% | inhibition (Caspase-3 (Homo sapiens)) 89.4% | inhibition [4] 69.1%

c1ccc(-c2noc(-c3cccs3)n2)nc1
active: inhibition [1] 90% | inhibition [2] 91.3% | inhibition [3] 98.9% | inhibition (Caspase-3 (Homo sapiens)) 95.4% | inhibition [4] 90.1%

O=c1c2ccccc2ncn1/N=C/c1ccccc1
active: inhibition [2] 80.2% | inhibition [3] 97% | inhibition (Caspase-3 (Homo sapiens)) 86.6% | inhibition [4] 69%
inactive: inhibition [1] 2.5%

O=C(O)c1ccc2c3c(cccc13)C(=O)N(OS(=O)(=O)c1ccccc1)C2=O
inactive: inhibition [1] 36.6% | inhibition [2] 29.2% | inhibition (Caspase-3 (Homo sapiens)) 10.4%
active: inhibition [3] 68.5% | inhibition [4] 53.8%

C/C(=N\NC(=O)c1ccc(C)cc1)C1C(=O)c2ccccc2C1=O
active: inhibition [1] 92.6% | inhibition [2] 93.5% | inhibition [3] 100% | inhibition (Caspase-3 (Homo sapiens)) 92.7% | inhibition [4] 94.1%

Clc1ccc(Nc2ccc3ccccc3n2)cc1
active: inhibition [1] 87.7% | inhibition [2] 88.2% | inhibition [3] 97.8% | inhibition [4] 71.2%
inactive: inhibition (Caspase-3 (Homo sapiens)) 48.8%

O=C(Nc1ccc2c(c1)CCC2)c1cccc(S(=O)(=O)Nc2ccccc2Cl)c1
active: inhibition [3] 50.8%
inactive: inhibition [1] 44% | inhibition [2] 40.3% | inhibition (Caspase-3 (Homo sapiens)) 13.2% | inhibition [4] 4.6%

CC(=O)N1C(=O)/C(=C2\SC(=S)N(NC(=O)c3ccc(O)cc3)C2=O)c2ccccc21
active: inhibition [2] 79.1%
inactive: inhibition [1] 25.6% | inhibition [3] 25.2% | inhibition (Caspase-3 (Homo sapiens)) 10.3% | inhibition [4] 3.7%

Cc1cccc(NC(=O)COc2ccc(Br)cc2C)n1
inactive: inhibition [1] 1% | inhibition [2] 50% | inhibition [3] 7.4% | inhibition (Caspase-3 (Homo sapiens)) 20.8% | inhibition [4] 11.1%

Cc1[nH]n(C(N)=S)c(=O)c1N=Nc1ccc(Cl)cc1Cl
active: inhibition [1] 81.4% | inhibition [2] 89.8% | inhibition [3] 93.3% | inhibition (Caspase-3 (Homo sapiens)) 85.3%
inactive: inhibition [4] 38.9%

COc1cccc(-c2nc3cc(C)ccc3o2)c1
active: inhibition [1] 96.1% | inhibition [2] 99.2% | inhibition [3] 102% | inhibition (Caspase-3 (Homo sapiens)) 96.9% | inhibition [4] 94.2%

O=C(Nc1cccc2ccccc12)c1onc2c1CCCC2
active: inhibition [2] 75% | inhibition [3] 93.2% | inhibition (Caspase-3 (Homo sapiens)) 78.6% | inhibition [4] 81.4%
inactive: inhibition [1] -4.7%

c1ccc2sc(NN=C3CCCC3)nc2c1
inactive: inhibition [4] 15.5%
active: inhibition [1] 86.8% | inhibition [2] 85.9% | inhibition [3] 98.8% | inhibition (Caspase-3 (Homo sapiens)) 88%

COCCN(CCOC)c1nc(N)c2c(N)nc3c(c2c1C#N)CC(=O)N3Cc1ccc(Cl)cc1
inactive: inhibition [1] -5.5% | inhibition [2] -0.6% | inhibition [3] 5.3% | inhibition (Caspase-3 (Homo sapiens)) 3.6% | inhibition [4] -3.7%

COc1ccc(C(CC(=O)c2ccccc2)S(=O)(=O)c2ccccc2)cc1 (stereo not given)
inactive: inhibition [1] 25% | inhibition [2] 33.4% | inhibition [3] 30.3% | inhibition (Caspase-3 (Homo sapiens)) 9% | inhibition [4] 4.7%

COc1ccc(C(=O)COC(=O)c2ccc([N+](=O)[O-])s2)cc1OC
inactive: inhibition [1] 4.2% | inhibition [2] 46.8% | inhibition [3] 7.5% | inhibition (Caspase-3 (Homo sapiens)) 14.1% | inhibition [4] 6.4%

c1ccc(CN=C2Nc3ccccc3CS2)nc1
inactive: inhibition [1] 48.6% | inhibition [2] 41.9%
active: inhibition [3] 74.7% | inhibition (Caspase-3 (Homo sapiens)) 76.5% | inhibition [4] 57.5%

COc1cccc(OCC(O)CNC(=O)c2oc3c(C)c(C)ccc3c2C)c1 (stereo not given)
inactive: inhibition [1] 5.2% | inhibition [2] -1.7% | inhibition [3] -2.1% | inhibition (Caspase-3 (Homo sapiens)) -3.9% | inhibition [4] -0.9%

CC(=O)Nc1ccc(/C=N/NC(=O)c2cccs2)cc1
inactive: inhibition [1] 31.2% | inhibition [2] 34%
active: inhibition [3] 78.5% | inhibition (Caspase-3 (Homo sapiens)) 82.4% | inhibition [4] 58.1%

N/C(=N\OC(=O)c1ccc2c(c1)OCO2)c1ccc(Br)cc1
inactive: inhibition [1] -7.4% | inhibition [2] 15.2% | inhibition [3] 11.9% | inhibition (Caspase-3 (Homo sapiens)) 17.8% | inhibition [4] 3.3%

CSc1ccccc1NC(=O)c1cc(C2CC2)on1
active: inhibition [3] 62.8%
inactive: inhibition [1] 34.7% | inhibition [2] 28.3% | inhibition (Caspase-3 (Homo sapiens)) 41.1% | inhibition [4] 40%

O=c1c(-c2cccc(Cl)c2)c[nH]n1-c1ccccc1
active: inhibition [1] 63.9% | inhibition [2] 61.4% | inhibition [3] 80.8% | inhibition (Caspase-3 (Homo sapiens)) 76.2% | inhibition [4] 63.8%

Oc1ccc(N=Nc2nccs2)c(O)c1
active: inhibition [1] 82.3% | inhibition [2] 80.3% | inhibition [3] 93.9% | inhibition (Caspase-3 (Homo sapiens)) 90.8% | inhibition [4] 82.8%

Cc1cc(NC(=O)c2ccc(F)cc2)ccc1NC(=O)c1ccco1
active: inhibition [1] 78.9% | inhibition [2] 73.5% | inhibition [3] 93% | inhibition (Caspase-3 (Homo sapiens)) 88.6%
inactive: inhibition [4] 14.8%

Oc1ccccc1-c1cc(-c2ccc(Cl)cc2)n[nH]1
active: inhibition [1] 93.9% | inhibition [2] 94.4% | inhibition [3] 99.9% | inhibition (Caspase-3 (Homo sapiens)) 68.9% | inhibition [4] 75.2%

COCn1c(COc2ccccc2)nc2ccccc21
inactive: inhibition [1] 39.7% | inhibition [2] 39.5%
active: inhibition [3] 76.4% | inhibition (Caspase-3 (Homo sapiens)) 74.2% | inhibition [4] 56%

N#Cc1c(N2CCCCC2)nc(N)c2c(N)nc(SCC(=O)O)cc12
inactive: inhibition [1] 11.2% | inhibition (Caspase-3 (Homo sapiens)) 0.8% | inhibition [4] -0.2% | inhibition [5] 31.3% | activation (fluorescence interference) [6] 7.18%
active: inhibition [2] 72.6% | inhibition [3] 61.9%

CC1=NN(C(N)=S)C(=O)C1N=Nc1cc(Cl)ccc1Cl (stereo not given)
inactive: inhibition [1] -5.4% | inhibition [2] -1.7% | inhibition [3] 1.9% | inhibition (Caspase-3 (Homo sapiens)) -1.2% | inhibition [4] 1.2%

Cc1cccc(NS(=O)(=O)c2cccc(C(=O)NNC(=O)c3ccccc3O)c2)c1
active: inhibition [2] 54.5% | inhibition [3] 75.5% | inhibition (Caspase-3 (Homo sapiens)) 56.8%
inactive: inhibition [1] 26.9% | inhibition [4] 49.9%

Oc1ccc(N=Cc2sc3ccccc3c2Cl)cc1
inactive: inhibition [1] -10.7% | inhibition [2] -2.2% | inhibition [3] 49.3% | inhibition (Caspase-3 (Homo sapiens)) 1.9% | inhibition [4] 20.8% | inhibition [5] 14.4% | activation (fluorescence interference) [6] 5.12%

COc1ccc(C(=O)Nc2ccccc2C(=O)N/N=C/c2ccccc2OC)cc1
active: inhibition [3] 52.6% | inhibition (Caspase-3 (Homo sapiens)) 83.9%
inactive: inhibition [1] 4% | inhibition [2] 43.4% | inhibition [4] 15.2%

Cc1[nH][nH]c(=O)c1C(c1ccc(-c2ccc(Cl)cc2)o1)c1c(C)[nH][nH]c1=O
inactive: inhibition [1] -6.8% | inhibition [2] 16% | inhibition [3] 2.9% | inhibition (Caspase-3 (Homo sapiens)) 7.2% | inhibition [4] 1.7% | inhibition [5] 18% | activation (fluorescence interference) [6] -1.73%

Cc1cc(NC(=O)Nc2ccccc2[N+](=O)[O-])no1
active: inhibition [3] 77.2% | inhibition (Caspase-3 (Homo sapiens)) 70.8%
inactive: inhibition [1] 46% | inhibition [2] 40.1% | inhibition [4] 41.3%

Cc1ccc(C(=O)O/N=C(\N)c2ccccn2)cc1Cl
inactive: inhibition [1] 38.5% | inhibition [3] 27.2%
active: inhibition [2] 81.3% | inhibition (Caspase-3 (Homo sapiens)) 53.7% | inhibition [4] 50.2%

Cc1cccc(NC(=O)c2ccc3ccccc3n2)n1
active: inhibition [1] 76.6% | inhibition [2] 76.1% | inhibition [3] 93.6% | inhibition (Caspase-3 (Homo sapiens)) 65.2% | inhibition [4] 51.2%

O=C(N/N=C/c1cccnc1)c1cc2ccccc2cc1O
active: inhibition [3] 72.3% | inhibition (Caspase-3 (Homo sapiens)) 61.6% | inhibition [4] 53.8%
inactive: inhibition [1] 25.3% | inhibition [2] 22.6%

Cc1ccc(C(=O)N/N=C\c2cc(Br)c(Br)o2)cn1
inactive: inhibition [1] 3.5% | inhibition [2] 12.7% | inhibition [3] 8.1% | inhibition (Caspase-3 (Homo sapiens)) 12.1% | inhibition [4] -0.7% | inhibition [5] 4.66% | activation (fluorescence interference) [6] -11.2%

O=C(c1cnn2ccccc12)N1CCc2ccccc21
active: inhibition [3] 78.5% | inhibition (Caspase-3 (Homo sapiens)) 74% | inhibition [4] 61.4%
inactive: inhibition [1] 36.7% | inhibition [2] 39.6%

Cc1ccc(/C=N/NC(=O)c2cc3ccccc3cc2O)o1
active: inhibition [1] 67% | inhibition [2] 65.9% | inhibition [3] 89.2% | inhibition (Caspase-3 (Homo sapiens)) 76.8% | inhibition [4] 77.6%

Cc1sc(NC(=O)c2ccc3ncsc3c2)c(C(N)=O)c1C
inactive: inhibition [1] -15.3% | inhibition [2] -7.6% | inhibition [3] -2.8% | inhibition (Caspase-3 (Homo sapiens)) 3.3% | inhibition [4] -10.5%

Cn1cccc1C(=O)OCC(=O)c1ccc(Br)s1
active: inhibition [1] 78.3% | inhibition [2] 78.3% | inhibition [3] 95.5% | inhibition (Caspase-3 (Homo sapiens)) 77.3% | inhibition [4] 54.7%

C/C(=N\NC(=O)CNc1cccc2ccccc12)c1ccc(Br)s1
inactive: inhibition [1] -9.7% | inhibition [2] -9.8% | inhibition [3] -3.4% | inhibition (Caspase-3 (Homo sapiens)) -2.4% | inhibition [4] -7.4% | inhibition [5] 13.9% | activation (fluorescence interference) [6] 3.87%

O=C(Nc1ccccc1Cl)Nc1cccc2cccnc12
inactive: inhibition [1] 35.6% | inhibition [2] 37.2% | inhibition (Caspase-3 (Homo sapiens)) 25.9% | inhibition [4] 32.6%
active: inhibition [3] 75.2%

CC1=CC(=C(C#N)c2nc3ccccc3s2)C=C(C)N1c1ccc(F)cc1F
inactive: inhibition [1] 12.4% | inhibition [2] 19% | inhibition [3] -0.4% | inhibition (Caspase-3 (Homo sapiens)) -3.2% | inhibition [4] -9.8%
